Results taken from ChEMBL document CHEMBL3988442, “University of Dundee, Small-Polar-MMV Screening Library” (2021).
In all, about 48,000 compounds went through this assay and about 13,000 (27%) showed an effect of 50% or more. The list shows a part of the results.

Test system: Wolbachia pipientis
Test: Anti-Wolbachia Cell-Based Screen
Assay type: functional
Parameters: scale not given: in the data most compounds retested in dose-response had high values
Conditions: 5 µM

SMILES | Percent Effect [%]
Cc1ccc(C(=O)NS(C)(=O)=O)cc1I | -7.571
Cc1c(NCc2ccccc2C#N)cccc1-n1cnnn1 | 4.013
CC(=O)NCC(=O)N1Cc2ccnn2CC(COCCN(C)C)C1 (configuration not stated) | -1.622
O=C(NC1(c2nccs2)CCCC1)c1cc(C2CC2)[nH]n1 | -18.19
Cc1cc(NC(=O)CNc2ccc(Br)cc2F)on1 | -13.69
COc1cc(NC(=O)NC2CCCC2)ccc1N1CCOC1=O | 8.686
Cc1ccc(CNC2CCc3[nH]c(=O)ccc3C2)cc1C.O=C(O)C(F)(F)F (configuration not stated) | 104.8
Cc1occc1C(=O)NCC(=O)NCCCOc1ccc(F)cc1 | -8.265
Cc1cc(CNc2cccc(C(=O)N(C)c3ccccc3)c2)no1 | 2.006
Cc1cnc(C)c(N2CCN(Cc3ccc(-c4cc[nH]n4)o3)CC2)n1 | 2.715
COC(=O)c1ccoc1CN(C)CC(=O)NC1CC1 | 113.9
CCOc1nc2cnccc2n(CC(=O)NCCc2ccccc2)c1=O | 107.7
CN(C)C(=O)[C@@H]1C[C@@H]2[C@@H](CCN2Cc2nccs2)O1.O=C(O)C(F)(F)F | 111.2
CC(=O)NCC1CCN(CC2CCOc3ccccc3C2)CC1 (configuration not stated) | 6.943
COc1cc(F)ccc1N(C)Cc1ccncc1 | -8.772
O=S(=O)(c1ccccc1)N1C(CN2CCOCC2)[C@]2(O)CC[C@H]1CC2 (some centres not stated) | 83.09
CC(C)(C)c1cnc(CN2CCC(NC(=O)NC3CCCCC3)CC2)o1 | -3.337
CC(C)CC(=O)N1CC(=O)c2sc(NC3CCCCC3)nc2C1 | 104.9
Fc1cnc(N2CC[C@@H](N3CCOCC3)[C@@H]2Cc2cccnc2)nc1.O=C(O)C(F)(F)F.O=C(O)C(F)(F)F | -8.935
COCCCNC(=O)c1c(C)noc1C(C)C | 99.64
CCOCCN1CCCC(c2cc(C(N)=O)[nH]n2)C1 (configuration not stated) | -3.243
COc1cccc(S(=O)(=O)N2CCCc3c(OC)nn(C)c3C2)c1 | -0.459
Cc1cc(-c2nn(C)c(Cl)c2CN2CC[C@@](O)(C3CCC3)[C@H](C)C2)no1 | 9.361

SMILES | Percent Effect [%]
COCc1nc(C(=O)N2CCCC2c2noc(C(C)C)n2)cs1 (configuration not stated) | -1.506
COC(=O)c1cccc(NC(=O)CCn2nc(-c3cccs3)oc2=O)c1 | -4.824
CCOc1cc(/C=C/c2ncc(C(=O)O)s2)cc(Cl)c1OC | 3.266
COCC(=O)Nc1cnc(N2CCOCC2)nc1 | -9.684
Cc1noc(CN2CCN(CCS(C)(=O)=O)CC2)n1 | -3.839
CCNS(=O)(=O)C1CCN(C(=O)c2ccc(CC)o2)C1 (configuration not stated) | 1.453
CN(CCn1nc2ccccn2c1=O)CC(=O)N(C)C1CCCCC1 | 82.2
CC(Cn1ccnc1)NC(=O)N1CCN(Cc2cccnc2)CC1 (configuration not stated) | -2.682
CCC1c2ccsc2CCN1C(=O)NCCNc1ncccn1 (configuration not stated) | 9.072
CCOC(=O)NCCC(=O)NCc1ccc(Oc2ccc(F)cc2)nc1 | -9.89
COC(=O)CN(C(=O)c1ccc(Cl)cn1)c1cccc(F)c1 | -0.7063
CN1C(=O)C(c2ccccc2)CC12CCN(CCO)CC2.O=C(O)C(F)(F)F (configuration not stated) | 95.45
CC(C)(C)c1nc(CN2CCC(c3nc4cc(Cl)ccc4o3)CC2)no1 | -20.96
CC(=O)N(Cc1noc(C2CC2)n1)C1CCN(Cc2cccnc2)C1 (configuration not stated) | 56.34
O=C(Nc1ccc(-c2ccccc2)cn1)C1CCN(C(=O)C2CC2)CC1 | 26.94
O=c1cc(-c2cccnc2)nc(-c2ccc(CN3CC[C@H](O)C3)cc2)[nH]1 | -0.3576
CN1CCN([C@@H]2CCN(C3CCOC3)[C@H]2Cc2cnn(C)c2)CC1.O=C(O)C(F)(F)F.O=C(O)C(F)(F)F.O=C(O)C(F)(F)F (some centres not stated) | -5.901
CC(C)NC(=O)N1CCN(CC2CC2)c2ncccc2C1.O=C(O)C(F)(F)F | -7.83
CC1c2ncc(Cn3cccn3)n2CCN1Cc1ccc(F)cc1.O=C(O)C(F)(F)F (configuration not stated) | 95.73
COc1cnc(N2CCCN(Cc3ccc(F)cc3)CC2)nc1 | 0.06599
COc1ccc(CN(C)c2ccc(-c3nccn3C)nn2)cc1OC | -9.583
CC(C)N(C)C(=O)C1=NOC2(CCN(C(=O)c3ccnnc3)C2)C1 (configuration not stated) | 97.08
C=C(C)CN(CC)S(=O)(=O)c1c(F)cc(NC(C)=O)cc1F | 26.08

SMILES | Percent Effect [%]
CN(C)C(=O)[C@H]1CCS(=O)(=O)[C@@H]2CN(c3ncc(F)cn3)C[C@H]12 | 102
COc1cc(OC)c(CNC(=O)NCc2ccc(C#N)cc2)c(OC)c1 | 1.359
CNc1cccc(C2CCCN(C(=O)Cc3ccccc3)C2)n1 (configuration not stated) | 110.2
CS(=O)(=O)N1CCCC(C(=O)Nc2cnn(COCC(F)(F)F)c2)C1 (configuration not stated) | 96.9
CNC(=O)CCCNCc1c(C)nn(C)c1N(C)C | -1.91
Cc1ccccc1CS(=O)(=O)c1nnc(N2CCOCC2)s1 | -8.396
CCN(C)C(=O)c1ncn2c(C3CCN(S(C)(=O)=O)CC3)ccnc12 | -14.84
Cc1cnn(CC2CCCN2C(=O)c2cccc(F)c2F)c1 (configuration not stated) | 121.1
C1CC(N2Cc3nnn(CC4CC4)c3C(COCC3CC3)C2)C1.O=C(O)C(F)(F)F (configuration not stated) | 96.7
CC(C)(CO)CCCNC(=O)N1CCc2c(F)ccc(F)c2C1 | 36.67
COCC1CN(C(=O)Cc2cccc(F)c2)Cc2ccnn2C1.O=C(O)C(F)(F)F (configuration not stated) | 13.65
COCCN1C(=O)[C@H]2CC[C@@H]1CN(Cc1nnc(C3CC3)o1)C2 | 101
Cc1ncc(C(=O)N2CC[C@@]3(O)CCN(C(=O)N(C)C)C[C@H]3C2)cn1 | -6.772
COc1ccc(C(C#N)NC(=O)CC2=CCCCC2)c(OC)c1 (configuration not stated) | -6.467
Cl.O=C(CN1CCC[C@@H]1C(=O)O)NCCOc1cccc(C(F)(F)F)c1 | -3.641
O=C(O)C(F)(F)F.O=C(O)C(F)(F)F.c1ccc(OC[C@]23COC[C@H]2CN(c2ncccn2)C3)nc1 | -14.79
OCc1csc(N2CCCN(Cc3ccc(F)cc3)CC2)n1 | 11.91
CO[C@H]1CCN(C(=O)c2ccc3[nH]nnc3c2)C[C@@]12CCCO2 | 102.9
Cn1cc(CN2CCOC3(CCCN(C(=O)c4ccco4)C3)C2)cn1.O=C(O)C(F)(F)F (configuration not stated) | -10.52
COc1cc(NC(=O)c2ccccc2F)c(C(=O)N(C)C)cc1OC | -7.835
CCn1cc(CN2CCCN(C(=O)C3=NN(C)C(=O)CC3)CC2)cn1 | 3.458
